Data as given in PubChem BioAssay.

Assay: Primary imaging screen for DUSP6 inhibitors that restore phospho-Erk in transfected HeLa cells, chemical complementation (AID 609)
Conditions: HeLa MKP-3 transfected, phospho-Erk imaging KS statistic; measured here: nuclear c-Myc green intensity z-score; at 10 µM; cells stimulated with TPA for 15 min

Question: Which z-score does the source give for `CCOC(=O)Cn1c(SC)nc2sc3c(c2c1=O)CC(C)(C)OC3` here?
Answer: The z-score was -1.44.

Question: With `Cc1cc(C)nc(CC(N)=O)n1` as the compound, how does the z-score read?
Answer: The z-score was 0.0631.

Question: For `Cc1nnc2n(-c3ccccc3)c(=O)c3c4c(sc3n12)CC(C)CC4` (centres undefined), which z-score is on record?
Answer: Its z-score is 0.767.

Question: With `COc1cc(C(=O)OCCN2CCCCC2)ccc1O` as the compound, how does the z-score read?
Answer: Its z-score is -0.645.

Question: With `N#Cc1c(NC(=O)CCC(=O)O)sc2c1CCCC2` as the compound, how does the z-score read?
Answer: Its z-score is 1.41.

Question: For `CCCCc1ccc(NC(=O)CSC2=C(C#N)C(c3ccco3)C3=C(CCCC3=O)N2)cc1` (centres undefined), which z-score is on record?
Answer: Its z-score is 1.7.

Question: Which z-score does the source give for `COC(=O)c1ccc(CSc2ncnc3c2sc2nc(N4CCOCC4)c4c(c23)CCCC4)o1` here?
Answer: Its z-score is -1.97.

Question: With `Cc1ccnc(N2CCN(c3cc(C)c(C#N)c4nc5ccccc5n34)CC2)c1` as the compound, how does the z-score read?
Answer: Its z-score is 0.0486.

Question: Which z-score does the source give for `Cc1nc(Nc2ncc3c(n2)CC(C)(C)CC3=O)nc2ccccc12` here?
Answer: The z-score was -0.197.

Question: Which z-score does the source give for `COCc1[nH]nc2c1C(c1ccccc1OC)C(C#N)=C(N)O2` (centres undefined) here?
Answer: Its z-score is 0.997.

Question: Which z-score does the source give for `CC(=O)N1CCN(c2nc(CC(C)C)c3c(c2C#N)CCC3)CC1` here?
Answer: Its z-score is -0.142.

Question: For `CCOCCN(C(=O)COC)c1cccc(OC)c1`, which z-score is on record?
Answer: Its z-score is 0.972.

Question: With `N/C(=N\c1nc2ccccc2o1)NC(=O)c1ccccc1NC(=O)c1ccccc1` as the compound, how does the z-score read?
Answer: Its z-score is -0.342.

Question: Which z-score does the source give for `Cc1ccc(C(C)C)c(OCCNc2nc3c(c(=O)n(C)c(=O)n3C)n2C)c1` here?
Answer: Its z-score is -0.388.

Question: With `Cc1nc(SCC(N)=O)[nH]c(=O)c1Cc1ccc(OC(C)C)cc1` as the compound, how does the z-score read?
Answer: The z-score was 0.503.

Question: Which z-score does the source give for `CCOc1ccc(Cc2nc(N)nc(N)n2)cc1` here?
Answer: The z-score was -0.542.

Question: For `Cc1nc(NCc2ccccc2)c(C(N)=O)c2c1COC(C)(C)C2`, which z-score is on record?
Answer: The z-score was 0.565.

Question: With `Cc1nc2n[nH]c(N)c2c2c1COC(C)(C)C2` as the compound, how does the z-score read?
Answer: The z-score was -1.79.

Question: Which z-score does the source give for `C=CCNC(=O)C(C#N)c1nc2ccccc2nc1N1CCCCCC1` (centres undefined) here?
Answer: Its z-score is 1.13.

Question: With `CC(C)C(C(=O)Nc1ncn[nH]1)N1C(=O)c2ccccc2C1=O` (centres undefined) as the compound, how does the z-score read?
Answer: The z-score was 0.141.

Question: For `CCCCOc1cccc(-c2nnc(N)s2)c1`, which z-score is on record?
Answer: Its z-score is 0.503.

Question: With `COc1ccc(OC(=O)c2cc3ccccc3o2)cc1` as the compound, how does the z-score read?
Answer: Its z-score is -0.13.

Question: For `CCNc1nc(NC(C)C)nc(N(C#N)C(C)C(=O)N(C)C)n1` (centres undefined), which z-score is on record?
Answer: The z-score was -1.64.

Question: Which z-score does the source give for `CCOC(=O)CSc1nc(-c2ccncc2)ccc1C#N` here?
Answer: Its z-score is -0.434.

Question: With `CCOc1cccc(-c2nnc3sc(C4CCCCC4)nn23)c1` as the compound, how does the z-score read?
Answer: Its z-score is -1.11.

Question: With `CCCCn1c(O)c(C=NCCCN(C)C)c(=O)[nH]c1=O` as the compound, how does the z-score read?
Answer: Its z-score is -1.01.

Question: For `COc1cccc(C2C(C#N)=C(N)Oc3cc(C)[nH]c(=O)c32)c1OC` (centres undefined), which z-score is on record?
Answer: Its z-score is -0.918.

Question: Which z-score does the source give for `Cc1cc(=O)oc(C)c1C(=O)Nc1cccc2nonc12` here?
Answer: Its z-score is -1.68.

Question: With `COc1cc(OC)cc(C(=O)N2CCC(N3CCN(c4ccccc4)CC3)CC2)c1` as the compound, how does the z-score read?
Answer: The z-score was -0.715.

Question: With `Cc1ccc2[nH]c3c(c2c1)CN(C(=O)CN1CCN(c2ccccn2)CC1)CC3` as the compound, how does the z-score read?
Answer: Its z-score is -0.583.

Question: For `COC(=O)c1sccc1NC(=O)c1c(C)cc(=O)oc1C`, which z-score is on record?
Answer: The z-score was 0.338.

Question: With `CCN(CC)c1ccc2cc(-c3nnc(-c4ccncc4)o3)c(=O)oc2c1` as the compound, how does the z-score read?
Answer: The z-score was 1.6.

Question: Which z-score does the source give for `CC(C)(C)NC(=O)CSc1nsc(SCC(=O)NC(C)(C)C)c1C#N` here?
Answer: Its z-score is -1.37.

Question: For `COC(=O)CN(c1nc(C)c(Br)c(OC)n1)S(=O)(=O)c1ccc(C)cc1`, which z-score is on record?
Answer: The z-score was 0.344.

Question: For `COc1cc(C2C3C(=O)N(c4ccccc4)C(=O)C3ON2c2ccccc2)ccc1O` (centres undefined), which z-score is on record?
Answer: Its z-score is -0.666.

Question: Which z-score does the source give for `Cc1ccc(C2C(C(=O)c3cc4ccccc4o3)=C(O)C(=O)N2CCCN(C)C)cc1` (centres undefined) here?
Answer: Its z-score is -1.28.

Question: For `CC(C)C1Cc2c(C#N)c(N)n(C)c(=S)c2CO1` (centres undefined), which z-score is on record?
Answer: Its z-score is 0.261.

Question: Which z-score does the source give for `CCC12CN3CC(CC)(CN(C1)C3c1c(O)ccc3ccccc13)C2=O` (centres undefined) here?
Answer: The z-score was 0.162.

Question: Which z-score does the source give for `CCOc1ccc(CCNC(=O)C(O)c2ccccc2)cc1` (centres undefined) here?
Answer: Its z-score is 0.643.
